# Data: PubChem BioAssay (NCI)
# The panel holds about 79,000 compounds, 15% with a hit somewhere; the sample as a whole holds those more often. Unmarked numbers belong to inactive results. Activity calls are given as the source filed them. No stated cut-off is given here; in the data, active means growth inhibition above about 70%; inactive means the rest.
# Assays:
# [1] = NCI Yeast Anticancer Drug Screen. Data for the rad50 strain (AID 155);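 further: 0% = growth of vehicle-only cultures of the same strain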; details: S. cerevisiae rad50 strain growth inhibition, stronger effect = higher value
# Summary of the method: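 Cells are treated with compound, grown, and their growth is then scored against vehicle-only cultures of the same repair-deficient yeast strain.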
# [2] = NCI Yeast Anticancer Drug Screen. Data for the mec2-1 strain (AID 157); details: S. cerevisiae mec2-1 strain, stronger effect = higher value
# Summary of the method: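 Compounds were applied to mec2-1 yeast cells. Their growth was then compared with that of vehicle-treated cultures to give growth inhibition.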
# [3] = NCI Yeast Anticancer Drug Screen. Data for the sgs1 mgt1 strain (AID 161);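 further: 0% = growth of cultures given vehicle only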; details: S. cerevisiae sgs1 mgt1 strain, stronger effect = higher value
# Summary of the method: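 Percent growth inhibition was derived by comparing compound-exposed mutant yeast with vehicle-exposed cultures. The strain carries alterations in DNA damage repair.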
# [4] = NCI Yeast Anticancer Drug Screen. Data for the cln2 rad14 strain (AID 165);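 further: 0% = growth equal to vehicle treated cultures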; details: S. cerevisiae cln2 rad14 strain, stronger effect = higher value
# Summary of the method: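 Strain: cln2 rad14 yeast, altered in cell cycle control and DNA damage repair. Read-out: growth inhibition vs vehicle.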
# [5] = NCI Yeast Anticancer Drug Screen. Data for the bub3 strain (AID 167); details: S. cerevisiae bub3 mutant strain, stronger effect = higher value
# Summary of the method: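 Part of a panel of yeast mutants defective in DNA damage repair or cell cycle regulation. Each strain is grown with compound, and inhibition is calculated relative to solvent-treated cultures.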
# [6] = NCI Yeast Anticancer Drug Screen. Data for the mlh1 rad18 strain (AID 175); details: S. cerevisiae mlh1 rad18 strain growth inhibition, stronger effect = higher value
# Summary of the method: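 A repair-deficient yeast strain is exposed to test compound, and growth is scored relative to vehicle-treated controls.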
# [7] = at 5.0 µM (retest, dose inferred, filed as 0.5)
# [8] = at 50.0 µM (retest, dose inferred, filed as 5.0)
Compound,"growth inhibition [1, 7]","growth inhibition [1, 8]",growth inhibition ([1]; at 50.0 µM),"growth inhibition [2, 7]","growth inhibition [2, 8]",growth inhibition ([2]; at 50.0 µM),"growth inhibition [3, 7]","growth inhibition [3, 8]",growth inhibition ([3]; at 50.0 µM),"growth inhibition [4, 7]","growth inhibition [4, 8]",growth inhibition ([4]; at 50.0 µM),"growth inhibition [5, 7]","growth inhibition [5, 8]",growth inhibition ([5]; at 50.0 µM),"growth inhibition [6, 7]","growth inhibition [6, 8]",growth inhibition ([6]; at 50.0 µM)
COc1ccc(/C=C/C(=N/NC(=O)c2ccccc2)C(C)CN(C)C)cc1 (stereo unspecified),-3%,4%,6.15%,1%,4%,16.3%,3%,2%,6.9%,1%,-2%,49.2%,-5%,-7%,-8.2%,-1%,-64%,7.45%
O=[N+]([O-])c1ccc2c(c1)/C(=C/c1ccccc1O)c1ccccc1-2,66%,91% (active),92.7% (active),81% (active),93% (active),90.5% (active),69%,92% (active),88.5% (active),52%,87% (active),84.3% (active),42%,91% (active),92% (active),89% (active),91% (active),90.2% (active)
COc1ccc(C(C)c2cc3c(cc2OC/C(C)=N/NC(N)=O)OCO3)cc1 (stereo unspecified),61%,93% (active),74.4% (active),43%,99% (active),71.6% (active),41%,87% (active),82% (active),19%,97% (active),19.6%,58%,99% (active),88.1% (active),–,–,–
OCc1ccc2c(c1)CC1(C2)Cc2cc3c(cc2C1O)CCC3 (stereo unspecified),20%,41%,48.6%,18%,36%,42.4%,3%,22%,51.8%,5%,51%,47.4%,21%,59%,33.2%,–,–,–
O=C(O)c1ccc2cc3ccccc3cc2c1,-16%,65%,75.9% (active),5%,48%,47.4%,-10%,50%,63%,-49%,42%,61.9%,-29%,30%,62.4%,–,–,–
Cc1ccc(NNC2=NC(=S)NC(=O)C2)cc1,12%,97% (active),97.5% (active),8%,98% (active),96.9% (active),18%,97% (active),80.6% (active),-8%,95% (active),84.8% (active),9%,97% (active),97.8% (active),18%,97% (active),98.3% (active)
COC(=O)CCCCC(=O)N(C(C)C)C(C)C,4%,-10%,-8.6%,-5%,-1%,-14.4%,-11%,-11%,-19.8%,-2%,11%,76.3% (active),2%,4%,-3.5%,5%,-5%,19.1%
[N-]=[N+]=Nc1ccc(SN2C(=O)c3ccccc3C2=O)cc1,29%,98% (active),90.7% (active),23%,95% (active),88.4% (active),6%,98% (active),92.5% (active),3%,67%,63.1%,1%,44%,95.4% (active),10%,95% (active),73.3% (active)
COc1cc(C2OC(=O)c3ccccc3S2)ccc1O (stereo unspecified),8%,92% (active),98.7% (active),12%,98% (active),98.6% (active),-4%,74% (active),71.6% (active),7%,76% (active),96% (active),5%,84% (active),95.5% (active),–,–,–
CC(=O)Oc1c2ccccc2c(C)c2c1ccc1ccccc12,65%,93% (active),96% (active),84% (active),92% (active),95% (active),89% (active),93% (active),96% (active),49%,92% (active),94.2% (active),37%,93% (active),96.7% (active),91% (active),90% (active),91.8% (active)
CCCCCCC(=O)CCCCCC/C=C\CC1OC(=O)C(N)(CO)C1O (stereo unspecified),34%,98% (active),91.5% (active),45%,99% (active),93.5% (active),43%,98% (active),93.2% (active),55%,98% (active),90% (active),80% (active),98% (active),91% (active),58%,98% (active),91.5% (active)
C1=Nc2ccccc2C=Nc2ccccc2C=Nc2ccccc2C=Nc2ccccc21.[Cl-].[Pt+2],55%,93% (active),85% (active),80% (active),97% (active),82.2% (active),36%,89% (active),76.8% (active),25%,69%,60%,75% (active),87% (active),74.7% (active),–,–,–
COc1nc2nc(SC(CC(=O)O)C(=O)c3ccc(Cl)cc3)[nH]c2c2ccccc12 (stereo unspecified),1%,7%,10.1%,0%,1%,7.45%,2%,-18%,-3.85%,2%,-15%,-12.1%,-2%,-1%,-5.45%,-1%,–,32.9%
O=c1oc2c/c(=C\c3ccccc3)c(=O)c3cccc1c3-2,-6%,97% (active),84.4% (active),-2%,95% (active),88.7% (active),12%,97% (active),81.2% (active),-7%,96% (active),87.2% (active),-7%,96% (active),86.7% (active),28%,96% (active),78.7% (active)
S=C(Nc1ccccc1)[S][Sb]([S]C(=S)Nc1ccccc1)[c]1ccccc1,-5%,80% (active),41.4%,-6%,98% (active),20%,-56%,77% (active),43.1%,-8%,34%,12.1%,-11%,25%,3.15%,-2%,94% (active),63.4%
COc1ccc(C(=O)Cn2c(C(C)=O)nc3ccccc32)cc1,26%,66%,-23.6%,18%,36%,-21.1%,36%,73% (active),-14.5%,6%,32%,4%,31%,36%,-32.6%,–,–,–
S=c1[nH]c2ccc(Br)cc2c(=S)n1-c1ccccc1,-1%,19%,90.5% (active),1%,5%,91.2% (active),0%,24%,89.5% (active),-1%,4%,88% (active),-9%,14%,89.4% (active),-29%,5%,87.7% (active)
Cc1cc2nc(CC(=O)c3ccc4ccccc4c3)c(=O)[nH]c2cc1C,-43%,-24%,94.7% (active),-3%,9%,81.4% (active),-5%,-21%,88.3% (active),-17%,-33%,80.9% (active),13%,-19%,89% (active),–,–,–
Oc1ccc(C2CCCCC2)c(O)c1,-2%,42%,75.5% (active),2%,53%,61.4%,7%,37%,66%,30%,45%,65.8%,7%,66%,67.3%,2%,72% (active),65.8%
CC(C)N=Cc1cc(I)cc(I)c1O.CC(C)N=Cc1cc(I)cc(I)c1O.[Co],99% (active),99% (active),96.8% (active),99% (active),99% (active),97.6% (active),99% (active),99% (active),97.2% (active),98% (active),98% (active),96.1% (active),98% (active),99% (active),96.5% (active),99% (active),99% (active),97% (active)
CC(=O)Oc1cc2c(=O)oc3c(OC(C)=O)c(OC(C)=O)c(OC(C)=O)c4c(=O)oc(c1OC(C)=O)c2c34,40%,58%,89.5% (active),41%,48%,76.6% (active),37%,61%,87.2% (active),20%,40%,73.8% (active),45%,71% (active),88.3% (active),39%,45%,88.2% (active)
